According to PubChem BioAssay (NCI):
This is part of a sample that, as a whole, favours compounds with a hit. Of some 83,000 tested, about 20% had one in any assay.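 Cells were grown in 96-well plates and exposed to the test compound at a single concentration for 48 hours; results are reported as percent growth, with values below 10 considered active.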 Unmarked numbers belong to inactive results. Calls of active or inactive are those of the source.

Columns and labels:
Assay in all cases: NCI-60 one-dose screen, 48 h (100 = growth as untreated, 0 = no growth, -100 = all killed)
Settings in all cases: 10 µM
T-47D breast = test system: T-47D breast
BT-549 breast = test system: BT-549 breast
MDA-MB-435 melanoma = test system: MDA-MB-435 melanoma
SW-620 colon = test system: SW-620 colon
MCF7 breast = test system: MCF7 breast
HCT-116 colon = test system: HCT-116 colon
HCC-2998 colon = test system: HCC-2998 colon
KM12 colon = test system: KM12 colon
MDA-MB-468 breast = test system: MDA-MB-468 breast

**Q.** With `OCc1[nH]nc2cc(Nc3ncc4ccc(Br)c(OC5CCC(O)CC5)c4n3)ccc12` (configuration not stated) as the compound, how does the growth (T-47D breast) read?
**A.** The growth was 2.7% (active).

**Q.** And the growth (BT-549 breast)?
**A.** Its growth is -42.5% (active).

**Q.** What about the growth (MDA-MB-435 melanoma) of the same compound?
**A.** The growth was -15.7% (active).

**Q.** And the growth (SW-620 colon)?
**A.** Its growth is -18.6% (active).

**Q.** And the growth (MCF7 breast)?
**A.** The growth was -74.7% (active).

**Q.** What about the growth (HCT-116 colon) of the same compound?
**A.** Its growth is 6.59% (active).

**Q.** And the growth (HCC-2998 colon)?
**A.** Its growth is -49% (active).

**Q.** And the growth (KM12 colon)?
**A.** Its growth is 2.85% (active).

**Q.** And the growth (MDA-MB-468 breast)?
**A.** Its growth is -87.8% (active).

**Q.** How did the growth (T-47D breast) turn out when `COc1cnc2c(c1)C(=O)c1c-2n(CCCNCCO)c(=O)c2cc(OC)c(OC)cc12` was run?
**A.** The growth was 10.1%.

**Q.** And the growth (BT-549 breast)?
**A.** Its growth is 40.7%.

**Q.** What about the growth (MDA-MB-435 melanoma) of the same compound?
**A.** The growth was 49.7%.

**Q.** What about the growth (SW-620 colon) of the same compound?
**A.** Its growth is 38.4%.

**Q.** And the growth (MCF7 breast)?
**A.** The growth was 5.82% (active).

**Q.** What about the growth (HCT-116 colon) of the same compound?
**A.** Its growth is 1.67% (active).

**Q.** And the growth (HCC-2998 colon)?
**A.** Its growth is 30.3%.

**Q.** What about the growth (KM12 colon) of the same compound?
**A.** Its growth is 54.5%.

**Q.** And the growth (MDA-MB-468 breast)?
**A.** The growth was -48.8% (active).

**Q.** Which results are given for `COC[C@@H](CC(C)C)N=C1NC(=O)/C(=C/c2ccc3ncoc3c2)N1`?
**A.** growth (T-47D breast): -4.84% (active); growth (BT-549 breast): 2.39% (active); growth (MDA-MB-435 melanoma): 17.3%; growth (SW-620 colon): 0.318% (active); growth (MCF7 breast): 1.91% (active); growth (HCT-116 colon): 22.8%; growth (HCC-2998 colon): 36.7%; growth (KM12 colon): 16.4%; growth (MDA-MB-468 breast): -31.1% (active)

**Q.** Which growth (T-47D breast) does the source give for `CC(=C(c1ccc(OCCN2CCCCC2)cc1)c1ccc(OCCN2CCCCC2)cc1)c1ccccc1` here?
**A.** The growth was -20.3% (active).

**Q.** What about the growth (BT-549 breast) of the same compound?
**A.** Its growth is 110%.

**Q.** What about the growth (MDA-MB-435 melanoma) of the same compound?
**A.** Its growth is -66% (active).

**Q.** And the growth (SW-620 colon)?
**A.** Its growth is 12.3%.

**Q.** What about the growth (MCF7 breast) of the same compound?
**A.** The growth was -48.3% (active).

**Q.** And the growth (HCT-116 colon)?
**A.** Its growth is 14.3%.

**Q.** What about the growth (HCC-2998 colon) of the same compound?
**A.** The growth was 15.7%.

**Q.** What about the growth (KM12 colon) of the same compound?
**A.** The growth was 24.4%.

**Q.** And the growth (MDA-MB-468 breast)?
**A.** The growth was 37.4%.

**Q.** Which growth (T-47D breast) does the source give for `Cn1cc(/C=N/Nc2ccnc3cc(Cl)ccc23)c2ccccc21` here?
**A.** The growth was -60.9% (active).

**Q.** What about the growth (BT-549 breast) of the same compound?
**A.** The growth was -64.6% (active).

**Q.** What about the growth (MDA-MB-435 melanoma) of the same compound?
**A.** The growth was -83.5% (active).

**Q.** And the growth (SW-620 colon)?
**A.** The growth was -62.8% (active).

**Q.** What about the growth (MCF7 breast) of the same compound?
**A.** The growth was -78.4% (active).

**Q.** What about the growth (HCT-116 colon) of the same compound?
**A.** The growth was -46.5% (active).

**Q.** And the growth (HCC-2998 colon)?
**A.** Its growth is -87.8% (active).

**Q.** What about the growth (KM12 colon) of the same compound?
**A.** Its growth is -94.3% (active).

**Q.** And the growth (MDA-MB-468 breast)?
**A.** The growth was -83.5% (active).

**Q.** For `CN1CCc2c(sc3ncnc(N/N=C/c4cn(-c5ccccc5)nc4-c4ccc(Cl)cc4)c23)C1`, which growth (T-47D breast) is on record?
**A.** Its growth is 35.9%.

**Q.** What about the growth (BT-549 breast) of the same compound?
**A.** Its growth is 41.1%.

**Q.** And the growth (MDA-MB-435 melanoma)?
**A.** Its growth is 41.9%.

**Q.** What about the growth (SW-620 colon) of the same compound?
**A.** The growth was 10.8%.

**Q.** What about the growth (MCF7 breast) of the same compound?
**A.** The growth was -31.6% (active).

**Q.** And the growth (HCT-116 colon)?
**A.** The growth was 2.65% (active).

**Q.** What about the growth (HCC-2998 colon) of the same compound?
**A.** The growth was 5.24% (active).

**Q.** And the growth (KM12 colon)?
**A.** Its growth is 21.6%.

**Q.** And the growth (MDA-MB-468 breast)?
**A.** The growth was -55.4% (active).

**Q.** What does the source list for `CC(=O)C1=C(C)NC(SCC(=O)Nc2ccc(S(=O)(=O)Nc3cc(C)on3)cc2)=NC1c1ccccc1` (configuration not stated)?
**A.** growth (T-47D breast): 99.3%; growth (BT-549 breast): 114%; growth (MDA-MB-435 melanoma): 99.6%; growth (SW-620 colon): 106%; growth (MCF7 breast): 87.5%; growth (HCT-116 colon): 105%; growth (HCC-2998 colon): 112%; growth (KM12 colon): 99.8%; growth (MDA-MB-468 breast): 111%

**Q.** `O=C(Nc1ccc(Cl)c([N+](=O)[O-])c1)Nc1ccc(Cl)c([N+](=O)[O-])c1` was tested. Which growth (T-47D breast) did it give?
**A.** Its growth is 1.86% (active).

**Q.** What about the growth (BT-549 breast) of the same compound?
**A.** Its growth is -11.6% (active).

**Q.** And the growth (MDA-MB-435 melanoma)?
**A.** The growth was 13.3%.

**Q.** And the growth (SW-620 colon)?
**A.** The growth was 18.7%.

**Q.** And the growth (MCF7 breast)?
**A.** The growth was -5.85% (active).

**Q.** And the growth (HCT-116 colon)?
**A.** The growth was 9.36% (active).

**Q.** What about the growth (HCC-2998 colon) of the same compound?
**A.** Its growth is 12.7%.

**Q.** And the growth (KM12 colon)?
**A.** Its growth is 5.87% (active).

**Q.** And the growth (MDA-MB-468 breast)?
**A.** Its growth is -27.2% (active).
